# Measured values as given in PubChem BioAssay (EPA / NIEHS).
# Where “and” joins values, the source holds several entries; their conditions need not be identical. Equal entries are not always repeated. The source holds several records for some structures; these can differ, active in one and inactive in another. Calls of active or inactive are those of the source. The calls were made as follows: active = hit-call score of the fitted dose curve at least 0.9, where 1 is the maximum; inactive = score below 0.9.
# Read-out: Monokine induced gamma interferon (MIG), CXCL9 (gene 4283)
# Assay: BSK_hDFCGF_MIG: BioMAP Diversity Plus: hDFCGF Assay for Monokine induced gamma interferon (MIG) Biomarker Activity (AID 2283063)
# Conditions: primary human foreskin fibroblasts; actives raise or lower the signal
# Experimental: BSK_hDFCGF is a cell-based, multiplexed-readout assay that uses foreskin fibroblast, a human skin primary cell, with measurements taken at 24 hours after chemical dosing in a 96-well plate.BSK_hDFCGF_MIG is an assay component measured in the BSK_hDFCGF assay. It measures MIG antibody related to regulation of gene expression using ELISA technology.Data from the assay component BSK_hDFCGF_MIG was analyzed into 1 assay endpoint. This assay endpoint, BSK_hDFCGF_MIG, was analyzed with bidirectional fitting relative to DMSO as the negative control and baseline of activity. Using a type of binding reporter, gain or loss-of-signal activity can be used to understand changes in the signaling as they relate to the gene CXCL9. Furthermore, this assay endpoint can be referred to as a primary readout, because this assay has produced multiple assay endpoints where this one serves a signaling function. To generalize the intended target to other relatable targets, this assay endpoint is annotated to the cytokine intended target family, where the subfamily is chemotactic factor.
# The levels of cell surface (or secreted, indicated by the prefix "s") biomarker endpoints were measured by ELISA. Overt cytotoxicity to cells in confluent adherent cultures (all systems other than the BT system) was assessed by measuring total protein levels using sulforhodamine B (SRB) staining in parallel cultures at the time of biomarker measurements, indicated as SRB endpoints. For proliferation assays for adherent cell types, individual cell types are cultured at sub-confluence and relative cell numbers quantified by SRB staining at time points optimized for each system (48 h: 3C and CASM3C systems; 72 h: BT and HDF3CGF systems; 96 h: SAg system). SRB was performed by staining cells with 0.1% SRB after fixation with 10% TCA and reading wells at 560 nm.Viability and proliferation of PBMC (T cells) was quantified by Alamar Blue reduction for the SAg and BT systems. For PBMC viability (referred to as PBMC Cytotoxicity within the assay endpoint names), cells were plated (75,000/well in a 96-well plate) and then chemical samples added for 1 h before addition of activators, SEB and TSST-1 (20 ng/mL final concentration each). Cells were incubated for 90 h. Then, Alamar Blue (20 uL/well) (Invitrogen, Cat DAL1100) was added for 6 h, and the plates were read with a fluorescence microplate reader at 546/580 nm (excitation/emission). For PBMC proliferation, cells were plated and activated as above but incubated for only 16 h prior to addition of Alamar Blue. Plates were read after 6 h.
SMILES,outcome,AC50
N=C(N)c1ccc(OCCCCCOc2ccc(C(=N)N)cc2)cc1,inactive,–
O=P(O)(O)CCC(F)(F)C(F)(F)C(F)(F)C(F)(F)C(F)(F)C(F)(F)F,inactive,–
CC[N+](CC)(CC)Cc1ccccc1,inactive,–
O=C(O)C(F)(F)OC(F)(F)C(F)(F)OC(F)(F)C(F)(F)OC(F)(F)C(F)(F)C(F)(F)C(F)(F)F,–,12.1 µM (active) and 10.3 µM (active)
O=C1c2ccc(O)c(O)c2C(=O)c2c(O)ccc(O)c21,inactive,–
CCCCc1oc2ccccc2c1C(=O)c1cc(I)c(OCCN(CC)CC)c(I)c1,–,10.2 µM (active)
Oc1c(Cl)cc(Cl)cc1Sc1cc(Cl)cc(Cl)c1O,–,2.22 µM (active)
Cc1ccc(C(=O)c2ccccc2)cc1,–,29.5 µM (active)
C[C@]12CC[C@@H]3c4ccc(O)cc4CC[C@H]3[C@@H]1C[C@@H](O)[C@@H]2O,inactive,–
O=C(CCCN1CCC(O)(c2ccc(Cl)cc2)CC1)c1ccc(F)cc1,inactive,–
C=COC(=O)C(C)(C)CCCCCC,–,35 µM (active)
Oc1ccc(Cc2ccccc2O)cc1,inactive,–
O=C1NS(=O)(=O)c2ccccc21,inactive,–
CN(C)c1ccc(C(=C2C=CC(=[N+](C)C)C=C2)c2ccccc2)cc1,–,0.0509 µM (active)
CCCCCc1ccc(O)cc1,–,31.3 µM (active)
COC1=CC(=O)C[C@@H](C)[C@]12Oc1c(Cl)c(OC)cc(OC)c1C2=O,inactive,–
Clc1ccc(Nc2nnc(Cc3ccncc3)c3ccccc23)cc1,inactive,–
CN(C)CCOC(c1ccccc1)c1ccccc1,inactive,–
CCCCC(CC)C(=O)OCCOCCOCCOCCOC(=O)C(CC)CCCC (stereo not given),inactive,–

SMILES,outcome,AC50
Cc1cccc2c1ccc1ccccc12,inactive,–
O=C(NCc1ncc(C(F)(F)F)cc1Cl)c1c(Cl)cccc1Cl,inactive,–
O=C(c1ccccc1)c1ccccc1,inactive,–
CC1=NN(c2ccccc2)C(=O)C1,inactive,–
COc1cc(OC)nc(NC(=O)NS(=O)(=O)Nc2ccccc2C(=O)N(C)C)n1,inactive,–
O=P(O)(O)CCC(F)(F)C(F)(F)C(F)(F)C(F)(F)C(F)(F)C(F)(F)C(F)(F)C(F)(F)F,inactive,0.615 µM (active)
C=CC(=C)CC/C=C(\C)CCC=C(C)C,inactive,–
Cc1[nH]nc2c1N=C(c1ccccc1Cl)c1cc([N+](=O)[O-])ccc1N2,–,31.1 µM (active)
CC(=O)Nc1ccc(O)cc1,inactive,–
OCC(F)(F)C(F)(F)C(F)(F)C(F)(F)C(F)(F)C(F)(F)C(F)(F)C(F)(F)C(F)(F)C(F)(F)C(F)(F)F,inactive,–
O=C(NO)c1ccccc1,inactive,–
CN(CCO)S(=O)(=O)C(F)(F)C(F)(F)C(F)(F)C(F)(F)C(F)(F)C(F)(F)C(F)(F)C(F)(F)F,inactive,–
COc1cccc(O)c1,inactive,–
O=C(O)CCC(F)(F)C(F)(F)C(F)(F)C(F)(F)C(F)(F)F,inactive,–
CCOC(=O)CN[C@@H](C(=O)N1CC[C@H]1C(=O)NCc1ccc(/C(N)=N/O)cc1)C1CCCCC1,inactive,–
O=C(CC(=O)C(F)(F)C(F)(F)C(F)(F)F)c1cccs1,inactive,7.78 µM (active)
CCCCCCCCCCCCOS(=O)(=O)O,–,27.7 µM (active)
O=C1OC2(c3ccccc31)c1cc(I)c(O)c(I)c1Oc1c2cc(I)c(O)c1I,–,18.6 µM (active)
OCC(CO)(CBr)CBr,inactive,–
